# Measured values from PubChem BioAssay AID624352 (Sanford-Burnham Center for Chemical Genomics, 2012).
# Among all 360,000 compounds or so, about 2,600 (0.72%) were called active. The sample as a whole holds a higher share of actives than the screen did. Unmarked numbers belong to inactive results.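 How the source made its calls: active means inhibition of the luminescence signal of 40% or more relative to plate controls, in a single-dose primary screen at 18.75 µM; inactive means the rest.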
# Assay: HIF-2a reporter inhibitors, primary screen, luminescence, 786-0 RCC cells (AID 624352)
# Conditions: 786-0 RCC cells HIF-2a reporter, luciferase luminescence, overnight; at 18.8 µM; active compounds read high
row,Compound,inhibition
1,CC(C)COc1ccc(C(=O)NNC(=O)CCC(=O)c2cccs2)cc1,-5.7%
2,CC1CCCN(C(=O)c2ccc3c(c2)C(=O)N(CCC2=CCCCC2)C3=O)C1 (stereo unspecified),2.05%
3,CC1(C(=O)NS(=O)(=O)C2CC2)CCCN(C(=O)CSc2ccccc2)C1 (stereo unspecified),6.93%
4,COc1ccc(NC(=O)/C(Cl)=C(/Cl)S(=O)Cc2ccc(C)cc2)cn1 (stereo unspecified),90.8% (active)
5,CC(C)Cc1ccc(C(C)C(=N)N)cc1 (stereo unspecified),25.6%
6,O=C1CN(C(=O)c2cc(F)cc(F)c2)c2ccccc2N1,11.9%
7,COCCNc1ncnc2c1ncn2[C@H]1CN(Cc2ccc(OC)cc2)C[C@@H](CO)O1,-2.96%
8,O=C1NC(=O)C(CCc2ccccc2)(c2ccccc2)N1 (stereo unspecified),17.5%
9,O=S1(=O)CCC(NC(=S)SCc2ccccc2Br)C1 (stereo unspecified),37.1%
10,Cc1ccc(NC(=O)COC(=O)CN2CCCCCC2=O)c(C)c1,11.4%
11,COc1ccc2c(c1)c(=Cc1ccc(N(C)C)cc1)c1cc(-c3ccccc3)[n+](C)n12,88.2% (active)
12,O=C(CCl)N(Cc1cccc([N+](=O)[O-])c1)c1cccc(Cl)c1,40.9% (active)
13,Cc1ccc(N2CC(C(=O)N3CCC4(CC3)CC(=O)c3ccccc3O4)CC2=O)cc1C (stereo unspecified),2.59%
14,CC(=O)Nc1ccc(/C(C)=N/NC(=O)CN(c2ccccc2Br)S(C)(=O)=O)cc1,1.74%
15,COC(=O)c1ccc(COc2ccc(/C=C/C(=O)c3ccc(OC)c(CSCC(=O)O)c3)cc2OC)cc1,-5.92%
16,O=C1C=CC(=O)N1c1ccc(N2CCCCC2)cc1,69.5% (active)
17,CCCN1C2CCCC1CC(NC(=O)NC13CC4CC(CC(C4)C1)C3)C2 (stereo unspecified),19.4%
18,CCN(CC(=O)Nc1c(F)cccc1F)C(=O)c1ccc(-c2ccc(C(C)=O)cc2)o1,-53.4%
19,CCCc1[nH]nc2c1C(C1CC=CCC1)C(C#N)=C(N)O2 (stereo unspecified),52.3% (active)
20,Cc1ccc(CN(C(=O)c2sc3ccccc3c2Cl)C2CCS(=O)(=O)C2)cc1 (stereo unspecified),32%
21,CN1c2ccc(C=O)c3c(C=O)ccc(c23)N(C)C1(C)C,25.6%
22,O=C1NC(Nc2nc3ccccc3s2)(C(F)(F)F)C(=O)N1C1CCCCC1 (stereo unspecified),-11.7%
23,O=C(CCC(=O)NNc1nc2ccccc2c2nc(-c3ccccc3)nn12)NCCCN1CCCC1=O,-19.4%

row,Compound,inhibition
1,CC(C)(C)C(=O)NC(NC(=S)Nc1ccc(S(N)(=O)=O)cc1)C(Cl)(Cl)Cl (stereo unspecified),5.45%
2,C=CCNC(=O)C1CC2c3ccccc3C1c1ccccc12 (stereo unspecified),15.4%
3,COc1cccc(C(NC(C)=O)c2nc(-c3cnc4ccccc4c3)cs2)c1 (stereo unspecified),-32.9%
4,CCc1ccc(CNC(=O)C2CC(=O)N(CCc3ccc(C)cc3)C2)cc1 (stereo unspecified),-8.53%
5,Cc1cccc(NC(=O)C2CCCN(C(=O)NCc3ccccc3)C2)c1C (stereo unspecified),0.73%
6,Cc1ccc(CS(=O)(=O)CCC(=O)NC2CC2)cc1,11.4%
7,Cc1sc(NC(=S)NC(=O)c2cccs2)nc1-c1ccc(CC(C)C)cc1,-5.06%
8,O=[N+]([O-])c1ccc(C=Nc2ccc(Cl)cc2Cl)s1,-3.51%
9,O=C1COc2ccc(C(=O)CSc3ccc(Br)cc3)cc2N1,-19.3%
10,CCOc1cc(/C=C(/C#N)c2ccc(Cl)cc2)cc(Cl)c1OCC(=O)O,91.8% (active)
11,CCc1ccc(Oc2nc([N+](=O)[O-])nn2C)cc1,-0.728%
12,Cc1coc2c(O)cc3c(c12)OC1(N2CCCCC2)C(=O)NCCCC31 (stereo unspecified),56.7% (active)
13,CC1Cc2ccccc2N1C1=CC(=O)CC(C)(C)C1 (stereo unspecified),9.32%
14,O=C(NCCC(=O)N1O[C@@H]2C=C[C@H]1C2)OCC1c2ccccc2-c2ccccc21,3.4%
15,Cc1c(CCC(=O)O)c(=O)oc2c(C)c(OCc3ccccc3Cl)ccc12,44.6% (active)
16,Cn1c(=O)n(C)c2cc(CNc3ccc(N4CCOCC4)c(C(=O)O)c3)ccc21,15.1%
17,COC(=O)c1c(NC(=O)C2CC(C)=C(C)CC2C(=O)O)sc2c1CCCCC2 (stereo unspecified),16%
18,Cc1cccc(C(=O)OC(C)C(=O)NC2CCCc3ccccc32)c1O (stereo unspecified),3.74%
19,O=C(C1=C[C@H](c2coc3ccccc3c2=O)C[C@H](OCc2ccc(CO)cc2)O1)N1CCN(Cc2ccccc2)CC1,25%
20,OCCN1CCN(CCO)C1=S,9.5%
21,O=S(=O)([N-]c1nc2ccccc2nc1-[n+]1ccc(Cc2ccccc2)cc1)c1ccc(Br)s1,52.2% (active)
22,Oc1ccc(CNc2ccccc2O)cc1,-142%
23,CCN(CC)S(=O)(=O)c1cccc(-c2n[nH]c(=S)n2/N=C/c2ccc(C(=O)OC)cc2)c1,20.2%
